Test results from PubChem BioAssay (NCI).
This is part of a sample that, as a whole, favours compounds with a hit. Of some 83,000 tested, about 20% had one in any assay.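 Testing used 96-well plates and a 48-hour single-concentration exposure. Example: -40 means 40% of the starting cells died.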 A number with no mark means an inactive call. Calls of active or inactive are those of the source. The calls were made as follows: active = growth percent below 10; inactive = the rest.

Assays:
Assay in all cases: NCI-60 one-dose screen, 48 h (100 = growth as untreated, 0 = no growth, -100 = all killed)
Details in all cases: 10 µM unless noted
HCT-15 colon = test system: HCT-15 colon
HT29 colon = test system: HT29 colon
SNB-19 CNS = test system: SNB-19 CNS
U251 CNS = test system: U251 CNS
PC-3 prostate = test system: PC-3 prostate
SK-MEL-5 melanoma = test system: SK-MEL-5 melanoma
UACC-62 melanoma = test system: UACC-62 melanoma
LOX IMVI melanoma = test system: LOX IMVI melanoma
SK-MEL-28 melanoma = test system: SK-MEL-28 melanoma

SMILES | growth (HCT-15 colon) | growth (HT29 colon) | growth (SNB-19 CNS) | growth (U251 CNS) | growth (PC-3 prostate) | growth (SK-MEL-5 melanoma) | growth (UACC-62 melanoma) | growth (LOX IMVI melanoma) | growth (SK-MEL-28 melanoma)
COc1ccc(CC(=O)Nc2nn3c(-c4cc(C(F)(F)F)cc(C(F)(F)F)c4)nnc3s2)cc1 | 62.4% | 83.7% | 70.1% | 70.4% | 84.8% | 2.85% (active) | 28.6% | 52.3% | 84.5%
Cc1ccc(C2=NNC(c3sc(Cl)nc3Cl)C2)cc1 (stereo not given) | 77.3% | 107% | 92% | 99.1% | 93.6% | 88.9% | 89.9% | 9.94% (active) | 102%
O=C(NN1C(=O)c2cc(C(=O)O)c(C(=O)O)cc2C1=O)c1ccncc1 | 103% | 108% | 106% | 100% | 84.6% | 106% | 92.3% | 109% | 94.2%
Cc1nn(-c2ccccc2)cc1/C=C1\SC(N2CCCCC2)=NC1=O | 22% | 55.4% | 82.5% | 79.4% | 71% | 68.8% | 78.4% | 68.1% | 108%
COc1cc(/C=N/NC(=O)c2ccc(C(F)(F)F)nc2Nc2cc(Cl)ccc2C)cc(OC)c1OC | 104% | 127% | 75.4% | 87.4% | 66.8% | 102% | 85% | 102% | 99.5%
